Inconclusive results are not listed. Active and inactive are the calls of the source. Calls come from the whole dose curve; as a rule, active = well fitted inhibition curve with a large enough effect; inconclusive = small, poorly fitted or top-dose-only effect; inactive = flat fitted curve, though single readings scatter.
Potency is the fitted concentration of half-maximal effect.

Chain of Ferritin light chain (Equus caballus) (P02791 2-175 limits assumed): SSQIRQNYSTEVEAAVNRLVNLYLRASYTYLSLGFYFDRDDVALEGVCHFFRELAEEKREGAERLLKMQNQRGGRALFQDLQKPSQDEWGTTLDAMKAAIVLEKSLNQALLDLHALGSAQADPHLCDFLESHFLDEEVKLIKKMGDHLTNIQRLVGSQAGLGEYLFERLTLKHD

This experiment concerns the target Ferritin light chain (Equus caballus) (UniProt P02791). Kind of experiment: Confirmation Assay for Identification of Novel General Anesthetics. Note: nearly all actives have a fitted effect of over 40% in size. As to conditions: apoferritin 1-aminoanthracene fluorescence displacement. In a few lines:
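Competitive displacement of profluorescent 1-aminoanthracene from 10 uM horse-spleen apoferritin in 50% saturated 1-AMA/PBS; 10 min RT, fluorescence Ex 380/Em 535. Normalized to free 1-AMA and complex; four-parameter Hill fit.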
Consider `O=C(COC(=O)C1=COCCO1)NC1CCCCCCC1`, for which the Potency is 12.6 µM (active).

For `Fc1ccccc1CNc1cc(Cl)cc(Cl)c1`, the Potency is 14.1 µM (active).

For `O=C1CCCCCCC1Sc1ccccc1[N+](=O)[O-]` (stereo not drawn), the Potency was 7.94 µM (active).

In the case of `CCC(CC)C(=O)OCC(=O)NC12CC3CC(CC(C3)C1)C2`, the Potency was 10 µM (active).

Regarding `O=C1C(Cl)=C(N2CCOCC2)C(=O)N1c1ccccc1Cl`, the Potency was 15.8 µM (active).

On to `CCCn1nnc(NC(=O)COc2ccc(C3CCCCC3)cc2)n1`, for which the Potency is 12.6 µM (active).

Consider `O=C(CO/N=C/c1ccc(OC(F)F)cc1)NC1CCCCCC1`, for which the Potency was 11.2 µM (active).

`O=C(CCC(=O)c1ccc(Cl)cc1)OCC(=O)c1ccccc1`: the Potency was 17.8 µM (active).

Regarding `O=C(CCNc1cccc(Cl)c1)c1cccs1`, the Potency was 17.8 µM (active).

As to `Cc1ccc(CNc2ncnc3c2cnn3-c2ccc(C)cc2C)cc1`, the Potency was 15.8 µM (active).

Regarding `Nc1ccc(Nc2ccccc2)c(Cl)c1`, the Potency was 12.6 µM (active).

For `Cc1ccc(CNC(=O)c2nnn(-c3cccc(C)c3)c2N)cc1`, the Potency was 17.8 µM (active).

With `CCCNC(=O)c1csc2c1CCCCC2`, the Potency was 28.2 µM (active).

As for `O=S(=O)(Nc1ccc2c(c1)CCC2)c1cccs1`, the Potency is 17.8 µM (active).

In the case of `Cc1ccc(NC(=O)COC(=O)CSC(=S)N2CCOCC2)cc1`, the Potency is 15.8 µM (active).

For the compound `Cc1ccccc1Nc1nc2ccccc2s1`, the Potency was 14.1 µM (active).

For `CC(=O)Nc1ncc(Cc2cc(Cl)ccc2Cl)s1`, the Potency was 15.8 µM (active).

Take `COc1ccc(CNc2ccc(C)c(C)c2)cc1`: the Potency is 15.8 µM (active).

Consider `Nc1nc(Cl)cc(NCCc2ccc(O)cc2)n1`, for which the Potency is 14.1 µM (active).

Turning to `C/C(=N\Nc1ccc(F)cc1F)c1cccs1`, the Potency was 11.2 µM (active).

Take `CC(=O)c1cccc(NC(=O)CN2C(=O)NC3(CCCCCCC3)C2=O)c1`: the Potency was 14.1 µM (active).

As to `COc1ccc(Cc2nnc(NC(=O)c3ccccc3F)s2)cc1`, the Potency is 25.1 µM (active).

`Cc1ccc(NCc2cccnc2)c(Br)c1`: the Potency was 8.91 µM (active).

On to `c1cc2cn[nH]c2cc1NC1CCCCCC1`, for which the Potency was 15.8 µM (active).

As to `CC1CCCCC1NC(=O)COC(=O)COc1ccccc1Cl` (stereo not drawn), the Potency was 17.8 µM (active).

On to `Cc1ccc(S(=O)(=O)NCCC2=CCCCC2)cc1C(N)=O`, for which the Potency is 7.08 µM (active).

`Cc1ccc(O)c(N=Nc2ccccc2)n1`: the Potency was 22.4 µM (active).

In the case of `CCCCOC(=O)Nc1ccc(C)c(Cl)c1`, the Potency was 17.8 µM (active).

As for `CCN(CC)c1cccc(OC2=NS(=O)(=O)c3ccccc32)c1`, the Potency was 17.8 µM (active).

Consider `O=C(CCc1ccccc1)NC(=S)Nc1ccccc1[N+](=O)[O-]`, for which the Potency is 15.8 µM (active).

For the compound `O=C(COc1ccc(F)c(Cl)c1)N1CCCCCCC1`, the Potency was 35.5 µM (active).

Take `Nc1c(C(=O)NCc2ccccc2)nnn1Cc1cccc(Cl)c1`: the Potency is 3.98 µM (active).

Regarding `Nc1ccccc1Oc1ccc2ccccc2c1`, the Potency was 11.2 µM (active).

With `CC(NC(=O)COC(=O)C1=COCCO1)C12CC3CC(CC(C3)C1)C2` (stereo not drawn), the Potency was 14.1 µM (active).

As to `O=C1CCCc2ccccc2N1Cc1ccccc1Cl`, the Potency was 15.8 µM (active).

Turning to `O=C1CC(C2CCCO2)C(=O)N1c1cccc(Cl)c1` (stereo not drawn), the Potency was 14.1 µM (active).

As for `Cc1ccc(OCc2cc(C(=O)NC3CCc4ccccc43)no2)cn1` (stereo not drawn), the Potency is 17.8 µM (active).

For the compound `Cc1sc2ncn(CC(=O)NCc3ccco3)c(=O)c2c1-c1ccccc1`, the Potency is 28.2 µM (active).

The values above are taken from PubChem BioAssay AID489008 (National Center for Advancing Translational Sciences (NCATS), 2010).
